Reference: PubChem BioAssay (NCI)
Compounds without any hit were thinned out: in the full panel of roughly 79,000, 15% have a hit. No stated cut-off is given here; in the data, active means growth inhibition above about 70%; inactive means the rest.

Key:
[1] = NCI Yeast Anticancer Drug Screen. Data for the rad50 strain (AID 155);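 further: 0% = growth of vehicle-only cultures of the same strain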; conditions: S. cerevisiae rad50 strain growth inhibition; at 50.0 µM; stronger effect = higher value
Summary of the method: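 Vehicle-treated cultures provide the reference for the growth inhibition reported for compound-exposed, repair-deficient yeast.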

[2] = NCI Yeast Anticancer Drug Screen. Data for the mec2-1 strain (AID 157); conditions: S. cerevisiae mec2-1 strain, at 50.0 µM, stronger effect = higher value
Summary of the method: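 Test agents were screened against the mec2-1 yeast strain, with defined DNA repair or cell cycle alteration. Growth was scored as inhibition against vehicle-only controls.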

[3] = NCI Yeast Anticancer Drug Screen. Data for the cln2 rad14 strain (AID 165);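 further: 0% = growth equal to vehicle treated cultures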; conditions: S. cerevisiae cln2 rad14 strain, at 50.0 µM, stronger effect = higher value
Summary of the method: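 Growth of compound-exposed yeast (cln2 rad14 genotype) measured and expressed as inhibition relative to vehicle.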

[4] = NCI Yeast Anticancer Drug Screen. Data for the bub3 strain (AID 167); conditions: S. cerevisiae bub3 mutant strain, at 50.0 µM, stronger effect = higher value
Summary of the method: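 Mutant yeast screening strain plus compound; vehicle-treated cultures serve as the 0% inhibition reference.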

[5] = NCI Yeast Anticancer Drug Screen. Data for the mlh1 rad18 strain (AID 175); conditions: S. cerevisiae mlh1 rad18 strain growth inhibition; at 50.0 µM; stronger effect = higher value
Summary of the method: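 In this whole-cell yeast screen, a strain with altered DNA damage repair is challenged with compound, and its growth is measured against matched vehicle-treated controls.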

[6] = NCI Yeast Anticancer Drug Screen. Data for the sgs1 mgt1 strain (AID 161);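 further: 0% = growth of cultures given vehicle only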; conditions: S. cerevisiae sgs1 mgt1 strain, at 50.0 µM, stronger effect = higher value
Summary of the method: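 Test agents were incubated with a DNA-repair-mutant yeast strain. Growth was then read and compared against vehicle-treated controls.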

Measured: growth inhibition

CCC(=N)C(c1ccccc1)(c1ccccc1)C(C)CN(C)C (stereo not given)
inactive: [1] 23.6% | [2] -7.3% | [3] -4.75% | [4] -9.15% | [5] 13.7%

CC(=O)CC(SCCSCCSC(CC(C)=O)c1ccccc1)c1ccccc1 (stereo not given)
inactive: [1] 6.9% | [2] -3.65% | [3] 17.1% | [4] 3.95% | [5] 14.7%

CCOC(=O)C(C(C)=O)C(c1ccc(N(C)C)cc1)C(C(C)=O)C(=O)OCC (stereo not given)
inactive: [1] 8.75% | [2] -7% | [3] -6.2% | [4] -4% | [5] 9.45%

c1ccc(-c2nc3ccccc3nc2-c2ccc(-c3nc4ccccc4nc3-c3ccccc3)cc2)cc1
inactive: [1] 8.2% | [2] -0.6% | [3] 4.6% | [4] 1.85% | [5] -18.8%

Cc1ccc([N+](=O)[O-])cc1NC(=O)NCCO
inactive: [1] 1.15% | [2] 1.6% | [3] -71% | [4] 1% | [5] -1.75%

C=C1CN=C(Nc2ccc(F)cc2F)S1
inactive: [1] -0.15% | [2] 7.3% | [3] 8.15% | [4] 1.75% | [5] 2.65%

COc1ccc2ccc3cccnc3c2n1
inactive: [1] 45.2% | [2] 22.1% | [3] -2.35% | [4] 26.2% | [5] 2%

CCC1(C)CCC(C)(CC)c2cc(C)ccc21 (stereo not given)
inactive: [1] 9.9% | [2] 9.15% | [3] -16.8% | [4] 8.4% | [5] 25.9%

COC(=O)c1nc2c(N)nc(-c3ccccc3)nc2nc1N
inactive: [1] 8.9% | [2] -7.4% | [3] 11.3% | [4] -16.6% | [5] -1.95%

CC(=O)CC(=O)Nc1cccc(O)c1
inactive: [1] -15% | [2] -21.8% | [3] 11.8% | [4] -3.85% | [5] -2.85%

COC(=S)SSC(=S)NCCN(CCNC(=S)SSC(=S)OC)C(=S)SSC(=S)OC
inactive: [1] 2.05% | [2] 6.2% | [3] -2.7% | [4] 7.8% | [5] 26.6%

Cc1nccnc1N1CCCCC1
inactive: [1] 19.7% | [2] -0.75% | [3] 15.9% | [4] 1.9% | [5] -11.3%

N#C/C(=C\NC(N)=S)c1nc2ccccc2s1
inactive: [1] -18.1% | [2] 7.15% | [3] 24.8% | [4] -4.25% | [5] -11.7%

S=c1[nH]c2ccccc2nc1NCc1ccccc1
inactive: [1] -1.55% | [2] 2.75% | [3] -19.8% | [4] 10.1% | [5] 2.3%

C(=C1/NC(c2ccccc2)=Nc2ccccc21)/c1ccccc1
inactive: [1] 24.3% | [2] -0.5% | [3] 37.6% | [4] 4.85% | [5] 29.8%

CC1CCc2ccccc2N1C(=O)c1cccc([N+](=O)[O-])c1C(=O)O (stereo not given)
inactive: [1] -6.1% | [2] 2.7% | [3] -11.6% | [4] 21.7% | [5] 5.5%

COC(=O)C1=C(C)N(NC(=O)Nc2ccccc2)C2(N)N(NC(=O)Nc3ccccc3)C(C)=C(C(=O)OC)C12C(=O)OC (stereo not given)
inactive: [1] -8.9% | [2] 5.1% | [3] 2.2% | [4] 15.2% | [5] -2.8%

CN(C)C=NCc1ccc2c(c1)OCO2
inactive: [1] 2.05% | [2] -24% | [6] -13.2% | [4] 1.5% | [5] -17%

CC1=CCC(C(C)(C)NC(=O)c2ccccc2)C/C1=N/O (stereo not given)
inactive: [1] -56.7% | [2] -43% | [3] -49.2% | [4] -43.7% | [5] -66.5%

CCc1cc(Cl)c(O)c(Cl)c1
inactive: [1] 4.2% | [2] 18.2% | [6] 6.2% | [4] 17.5% | [5] 19%

O=c1[nH]cc(SSc2c[nH]c(=O)[nH]c2=O)c(=O)[nH]1
inactive: [1] 13.4% | [2] 15.7% | [3] -25.3% | [4] 29.9% | [5] 12.9%

CS(=O)(=O)OCC(CCl)(CCl)CCl
inactive: [1] -4.5% | [2] 0.55% | [3] 3.2% | [4] -3.45% | [5] -0.8%

Nc1[nH]c(=O)ncc1[N+](=O)[O-]
inactive: [1] 2.5% | [2] -4.1% | [6] 5.9% | [4] -16.2% | [5] -0.65%

N#Cc1ccc(CC(O)(c2ccccc2)c2ccccc2)cc1
inactive: [1] 4.6% | [2] -1.25% | [3] -12.6% | [4] 3.25% | [5] -9.7%

COc1cc(C2c3cc4c(cc3[C@@H](OC3OC5CO[C@@H](C)OC5C(O)C3O)[C@H]3COC(=O)C23)OCO4)cc(OC)c1OC (stereo not given in full)
inactive: [1] 2.4% | [2] -36.1% | [3] 12.4% | [4] -16.7% | [5] -83.5%

CCN(/N=C1\CC2C=CCN(C2)C(=O)Cc2c1[nH]c1ccccc21)S(=O)(=O)c1ccc(C)cc1 (stereo not given)
inactive: [1] 30.9% | [2] 12.1% | [3] 23.6% | [4] 20.5% | [5] 19.4%

CCCCCCCCCCCCCCOc1ccc(OCCCCCCCCC)cc1
inactive: [1] 38.4% | [2] -14.9% | [3] -13.8% | [4] 3.4% | [5] -13.9%

Oc1ccc2ccccc2c1
inactive: [1] -10.3% | [2] -27.8% | [3] -21.4% | [4] -16.4% | [5] 20.9%

O=C1CN(C(=O)Nc2ccccc2)c2ccccc2N1
inactive: [1] 26.6% | [2] -25.5% | [3] 4.55% | [4] 7% | [5] -5.5%

COc1ccc2c(c1)N(CC(C)CN(C)C)c1ccccc1S2 (stereo not given)
inactive: [1] 0.75% | [2] 25.7% | [3] -3.75% | [4] 39.5% | [5] 11.4%

CC(C)CC(NC(=O)OC(C)(C)C)C(=O)NC(Cc1c[nH]c2ccccc12)C(=O)NN (stereo not given)
inactive: [1] 37.8% | [2] 14.2% | [3] 32.3% | [4] 0.75% | [5] 27.7%

C[n+]1cccc(C(=O)c2ccccc2)c1
inactive: [1] 6.4% | [2] -4.8% | [3] 12.1% | [4] -0.55% | [5] 6.5%

COc1cc(NC(C)=O)c2[nH]c3c(C)cc(NC(C)=O)c(C)c3c2c1
inactive: [1] -25.6% | [2] -55.1% | [3] -34.5% | [4] -27.6% | [5] -56.7%

OCC(O)COc1ccc(OCc2ccccc2)cc1 (stereo not given)
inactive: [1] 2.65% | [2] -12.1% | [3] -21.5% | [4] -5.05% | [5] -20.3%

CCC(C(=O)O)C(=O)O
inactive: [1] -16.9% | [2] -38.4% | [3] 14.3% | [4] -7.75% | [5] 10.3%

O=[N+]([O-])c1ccc(Br)cc1
inactive: [1] -6.5% | [2] -14.2% | [3] 16.2% | [4] -2.3% | [5] 19.2%

CCOC(=O)CON
inactive: [1] -7.35% | [2] 1.9% | [3] -51% | [4] -12.4% | [5] -5.8%

Cc1ccc2c(c1)C(c1ccccc1)(c1ccccc1)N(c1ccccc1)S2(=O)=O
inactive: [1] 51.2% | [2] 34.2% | [3] 25.2% | [4] 20.5% | [5] 58.6%

O=c1oc2ccc(Cl)cc2c(OCCO)c1Cl
inactive: [1] -5.2% | [2] 4.55% | [3] -0.5% | [4] -5.95% | [5] -1.15%

CN(C)C=Nc1ccc2[nH]c3ccccc3c2c1
inactive: [1] -25.4% | [6] -16.2% | [3] 14.3% | [4] 22.9% | [5] 21.4%

COc1ccccc1C(=O)C1OC1c1ccc(Cl)cc1Cl (stereo not given)
inactive: [1] 19.1% | [6] -6.9% | [3] -32% | [4] 6.85% | [5] 5.05%

N#CC(C#N)SCc1ccccc1
inactive: [1] 17.1% | [6] -5.4% | [3] 6.25% | [4] 9.3% | [5] 17.8%

CCOC(=O)CC(=O)c1ccc(Cl)cc1
inactive: [1] 15.1% | [6] 11.4% | [3] 6.95% | [4] -12.8% | [5] -7.65%
